According to PubChem BioAssay:
Activity calls are given as the source filed them.

Legend:
[1] = system: Human papillomavirus type 1a protein E7 (residues 44-93); test: HPV1a E7 fragment binders on microarrays, primary screen, biochemical, small-molecule microarray, residues 44-93, 635 nm fluorescence (AID 1108); details: small-molecule microarray binding, fluorescence 635 nm; higher = more signal;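 also: E7 fragment applied at 1 µg/mL in TBST for 1 h at 4 C; score combines spot fluorescence with its signal to noise ratio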
[2] = modulators of HCV replicon luciferase signal, primary screen, HCV replication inhibitor project, Huh7 cells, luciferase reporter (AID 1109); details: 48 h, higher = more signal;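 also: huh7 hepatoma cells harbouring a luciferase neomycin HCV replicon reporter; luciferase luminescence as measure of HCV replicon replication; test concentration not given here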
[3] = target: Left-right determination factor 2 (Homo sapiens) (UniProt O00292); test: LEFTY2 binders on small-molecule microarrays, primary screen, biochemical, small-molecule microarray, 635 nm fluorescence scan (AID 1110); details: LEFTY2 binding, higher = more signal
[4] = target: Calmodulin-1 (Homo sapiens) (UniProt P0DP23); test: CALM1 binders on microarrays, EGTA buffer, profiling panel, biochemical, small-molecule microarray, Cy5-labelled CALM1 (AID 1111); details: Cy5-CALM1 binding fluorescence, higher = more signal;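 also: labelled calmodulin applied in Tris saline Tween buffer holding calcium plus EGTA and DTT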
[5] = target: Calmodulin-1 (Homo sapiens) (UniProt P0DP23); test: calcium-bound CALM1 binders on microarrays, profiling panel, artefact control for SMM control-protein annotation, biochemical, small-molecule microarray, Cy5-labelled CALM1, plus calcium (AID 1112); details: Cy5-CALM1 binding fluorescence, higher = more signal;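 also: score merges spot fluorescence with signal to noise from triplicate slides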
[6] = small-molecule microarray binders of probe aWnt5a, primary screen, biochemical, biotinylated probe, 635/667 nm fluorescence (AID 1113); details: higher = more signal;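 also: score merges 667 nm fluorescence intensity with signal-to-noise per printed feature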
[7] = small-molecule microarray binders of probe aShh, primary screen, biochemical, biotinylated probe, 635/667 nm fluorescence (AID 1114); details: higher = more signal;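 also: probe is biotin-labelled aShh protein from a stem cell growth factor screen; measures binding of labelled protein to compounds printed on the slide; score merges feature fluorescence at 667 nm with signal-to-noise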
[8] = small-molecule microarray binders of probe aNog, primary screen, biochemical, biotinylated probe, 635/667 nm fluorescence (AID 1115); details: higher = more signal;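 also: probe is biotinylated aNog protein used at 0.15 µg/mL for 1 h at 4 C; z-score combines 667 nm fluorescence of each spot with its signal to noise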
[9] = target: Torsin-1A-interacting protein 1 (Homo sapiens) (UniProt Q5JTV8); test: LAP1 binders from COS7 cell lysate, primary screen, small-molecule microarray, 635/667 nm fluorescence (AID 1116); details: COS7-hLAP1 lysate binding, 635 nm fluorescence, higher = more signal
[10] = target: Alpha-bungarotoxin (Bungarus multicinctus) (UniProt P60615); test: alpha-bungarotoxin binders on microarray, profiling panel, artefact control for SMM control protein annotation, biochemical, small-molecule microarray, Alexa647 label, 635/667 nm fluorescence (AID 1117); details: alpha-BTX-A647 binding fluorescence, higher = more signal
[11] = target: Albumin (Bos taurus) (UniProt P02769); test: bovine serum albumin binders on microarray, profiling panel, artefact control for SMM control protein annotation, biochemical, small-molecule microarray, Alexa647 label, 635/667 nm fluorescence (AID 1118); details: BSA-A647 binding, fluorescence 635 nm, higher = more signal;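 also: score merges 667 nm emission intensity and signal-to-noise per printed compound spot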
[12] = small-molecule microarray binders of probe aXIP, primary screen, biochemical, NeuroSMM set, 635/667 nm fluorescence (AID 1119); details: higher = more signal, called active from +8 up or from −8 down;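 also: probe is the protein aXip251-270 applied at 1 µg/mL to compound-printed slides; binding of probe to printed compounds measured as 667 nm fluorescence plus signal to noise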
[13] = small-molecule binders of probe aNOTCH3, primary screen, biochemical, small-molecule microarray, 635/667 nm fluorescence (AID 1120); details: higher = more signal;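 also: probe is a biotin-tagged antibody raised against NOTCH3 rather than NOTCH3 protein; score merges spot fluorescence near 667 nm with spot signal to noise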
[14] = small-molecule binders of probe aNOTCH2, primary screen, biochemical, small-molecule microarray, 635/667 nm fluorescence (AID 1121); details: higher = more signal;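 also: score merges feature fluorescence read at 667 nm with its signal to noise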
[15] = target: Carbonic anhydrase 2 (Homo sapiens) (UniProt P00918); test: CAII small-molecule binders, profiling panel, biochemical, small-molecule microarray, Alexa647-labelled CAII (AID 1122); details: CAII-A647 binding fluorescence, higher = more signal
[16] = COS7 lysate on small-molecule microarray, probe aHis, 635 nm (AID 1123); details: COS7 cell lysate, fluorescence, higher = more signal;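 also: z-score combines 667nm fluorescence intensity with signal-to-noise per printed compound spot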
[17] = compound binding in COS7 lysate, probe aLAP1, primary screen, cell lysate, small-molecule microarray (AID 1124); details: probe aLAP1, fluorescence, higher = more signal;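 also: lysate comes from COS7 cells expressing LAP1 and is applied at 0.3 µg/mL; score merges spot fluorescence near 667 nm with signal-to-noise over triplicate slides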
[18] = system: Sam68 (KHDRBS1); test: Sam68 small-molecule binders, primary screen, biochemical, small-molecule microarray, 635 nm fluorescence (AID 1125); details: small-molecule microarray binding, higher = more signal;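 also: score merges 667 nm channel intensity with signal to noise over triplicate slides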
[19] = system: Chordin-like protein 2 (CHRDL2); test: CHRDL2 small-molecule binders, primary screen, biochemical, small-molecule microarray, 635 nm fluorescence (AID 1126); details: small-molecule microarray binding, fluorescence 635 nm; higher = more signal;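 also: printed compound slides probed with Chrdl2 protein at 4 µg/mL for 1 h at 4 C; score merges 667 nm emission intensity with signal to noise over three replicate slides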
[20] = target: Concanavalin-A (Canavalia ensiformis) (UniProt P02866); test: ConA small-molecule binders, primary screen, artefact control for SMM control protein annotation, biochemical, small-molecule microarray, Alexa647 label, 635 nm (AID 1127); details: ConA-A647 binding fluorescence, higher = more signal;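 also: z combines 667 nm emission intensity with signal-to-noise across three replicate slides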
Concanavalin-A (Canavalia ensiformis), sequence (P02866 whole entry, looked up): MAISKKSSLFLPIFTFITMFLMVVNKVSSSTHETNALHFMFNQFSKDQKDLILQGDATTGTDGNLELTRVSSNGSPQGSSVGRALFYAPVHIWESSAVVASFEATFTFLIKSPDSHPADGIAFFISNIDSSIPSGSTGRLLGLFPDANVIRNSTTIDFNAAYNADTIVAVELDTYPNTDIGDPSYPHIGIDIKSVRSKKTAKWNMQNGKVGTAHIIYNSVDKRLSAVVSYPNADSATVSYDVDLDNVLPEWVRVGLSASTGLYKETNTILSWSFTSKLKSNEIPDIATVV

Alpha-bungarotoxin (Bungarus multicinctus), sequence (P60615 whole entry, looked up): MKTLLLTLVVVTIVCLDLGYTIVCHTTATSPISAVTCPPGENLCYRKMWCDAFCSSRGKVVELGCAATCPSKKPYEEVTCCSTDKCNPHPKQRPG
Torsin-1A-interacting protein 1 (Homo sapiens), sequence (Q5JTV8 whole entry, looked up): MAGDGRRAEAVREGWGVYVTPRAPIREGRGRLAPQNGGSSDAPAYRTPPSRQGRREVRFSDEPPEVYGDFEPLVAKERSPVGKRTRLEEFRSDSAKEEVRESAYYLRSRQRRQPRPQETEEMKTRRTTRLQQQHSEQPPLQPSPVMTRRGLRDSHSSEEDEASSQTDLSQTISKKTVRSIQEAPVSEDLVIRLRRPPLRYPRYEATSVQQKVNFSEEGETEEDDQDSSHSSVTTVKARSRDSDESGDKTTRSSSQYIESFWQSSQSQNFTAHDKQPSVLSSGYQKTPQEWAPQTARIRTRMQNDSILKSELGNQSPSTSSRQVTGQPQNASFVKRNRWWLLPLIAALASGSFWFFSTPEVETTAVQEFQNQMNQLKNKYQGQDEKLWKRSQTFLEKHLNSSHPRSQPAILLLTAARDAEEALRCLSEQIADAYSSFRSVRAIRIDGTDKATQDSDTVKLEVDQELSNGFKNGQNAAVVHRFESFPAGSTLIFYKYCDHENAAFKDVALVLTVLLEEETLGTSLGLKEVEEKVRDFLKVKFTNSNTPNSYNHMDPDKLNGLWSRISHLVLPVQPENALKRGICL
Left-right determination factor 2 (Homo sapiens), sequence (O00292 whole entry, looked up): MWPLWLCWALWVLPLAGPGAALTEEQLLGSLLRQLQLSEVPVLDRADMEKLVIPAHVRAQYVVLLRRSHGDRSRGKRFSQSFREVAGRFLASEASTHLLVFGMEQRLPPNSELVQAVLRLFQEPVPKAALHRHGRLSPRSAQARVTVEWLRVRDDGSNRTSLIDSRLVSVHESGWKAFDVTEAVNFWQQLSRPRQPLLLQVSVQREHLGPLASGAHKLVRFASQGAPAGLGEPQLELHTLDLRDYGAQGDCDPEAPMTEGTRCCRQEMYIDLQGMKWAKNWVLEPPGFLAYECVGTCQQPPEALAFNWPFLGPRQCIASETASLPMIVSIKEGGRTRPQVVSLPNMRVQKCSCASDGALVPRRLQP
Albumin (Bos taurus), sequence (P02769 whole entry, looked up): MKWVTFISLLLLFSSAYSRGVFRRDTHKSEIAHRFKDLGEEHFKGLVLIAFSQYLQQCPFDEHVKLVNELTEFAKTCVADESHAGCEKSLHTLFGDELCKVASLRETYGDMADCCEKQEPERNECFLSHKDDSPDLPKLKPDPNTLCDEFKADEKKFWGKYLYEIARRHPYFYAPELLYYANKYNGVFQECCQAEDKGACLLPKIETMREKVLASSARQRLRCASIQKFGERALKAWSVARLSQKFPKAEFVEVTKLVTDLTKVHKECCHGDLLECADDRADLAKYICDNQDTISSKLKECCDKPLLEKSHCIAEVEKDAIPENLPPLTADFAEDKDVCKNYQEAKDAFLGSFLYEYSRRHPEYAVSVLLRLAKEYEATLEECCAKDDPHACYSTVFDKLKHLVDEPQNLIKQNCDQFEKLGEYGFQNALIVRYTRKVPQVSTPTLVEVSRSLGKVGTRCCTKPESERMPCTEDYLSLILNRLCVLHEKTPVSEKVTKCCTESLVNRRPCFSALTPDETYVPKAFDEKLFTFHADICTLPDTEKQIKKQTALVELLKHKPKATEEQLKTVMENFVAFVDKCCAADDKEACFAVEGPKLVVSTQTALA

SMILES	composite z-score [1]	z-score [2]	composite z-score [3]	composite z-score [4]	composite z-score [5]	composite z-score [6]	composite z-score [7]	composite z-score [8]	composite z-score [9]	composite z-score [10]	composite z-score [11]	composite Z-score [12]	composite z-score [13]	composite z-score [14]	composite z-score [15]	composite z-score [16]	composite z-score [17]	composite z-score [18]	composite z-score [19]	composite z-score [20]
CCCCC#C[C@@H]1C=C[C@H](Oc2ccc(C(=O)OC)cc2)[C@@H](COC(=O)OCC)O1	0.42	-3.22	0.494	-0.184	-0.581	-0.0735	-0.2	0.129	1.19	0.807	0.109	-0.0877 (inactive)	-0.106	-0.0578	0.39	0.205	0.0053	0.769	0.978	0.64
COC(=O)CC=C[C@@H](C)[C@@H](C=NOCC[C@@H]1C=C[C@H](OC(C)=O)[C@@H](COC(C)=O)O1)NS(=O)(=O)c1ccc(C)cc1	-0.0642	-1.45	0.851	-0.879	-1.47	-0.0519	0.0141	-0.429	0.164	-0.0729	-0.361	0.366 (inactive)	0.132	-0.0938	-0.297	-0.309	0.195	0.854	0.687	-2.79
C=CC[C@@H]1C=C[C@H](ON=C(C)CCC(=O)OC[C@H]2O[C@H](C#Cc3ccccc3)C=C[C@@H]2Oc2ccc(C)cc2)[C@@H](CO)O1	1.42	0.568	0.605	0.759	0.188	-0.0236	0.0639	-0.0463	0.728	0.742	0.791	0.153 (inactive)	-0.0898	-0.101	0.286	1.23	0.441	1.29	0.126	1.13
CCCCC#C[C@@H]1C=C[C@H](OC(C)=O)[C@@H](COC(C)=O)O1	0.713	-2.47	0.579	0.349	-0.0635	-0.118	-0.221	-0.285	0.339	0.217	0.678	0.299 (inactive)	0.0758	-0.0698	-0.0641	0.015	-0.406	0.581	0.282	0.475
CC(C)CON=C1[C@H]2CCn3c(=O)n(Cc4cc5c(cc4Cl)OCO5)c(=O)n3[C@H]2[C@H](O)[C@@H]2O[C@H]12	0.271	0.0671	0.389	-0.0844	-0.635	-0.0758	0.0815	-0.329	0.38	0.351	-0.0261	0.242 (inactive)	-0.0328	-0.0718	0.0904	-0.182	-0.177	0.344	0.529	0.702
CC(CCC(=O)OC[C@H]1O[C@H](C#Cc2ccccc2)C=C[C@@H]1Oc1ccc(C)cc1)=NO[C@H](C)c1cn([C@H](CO)Cc2ccccc2)nn1	0.53	-1.57	0.423	0.0827	-0.0351	-0.0924	-0.138	0.0169	-0.166	-0.0686	0.276	0.392 (inactive)	-0.0847	-0.0966	-0.0419	0.757	0.0395	1.12	0.569	0.79
COc1cccc([C@H]2Oc3ccc(OC)cc3C(=NOC[C@@H](O)COCc3ccco3)[C@@H]2O)c1	-0.593	-1.04	-0.159	-2.33	-2.08	-0.278	-0.372	-0.539	-0.889	-0.799	-0.859	-0.874 (inactive)	-0.235	-0.0942	-1.02	-1.34	-0.446	-2.24	0.655	-3.36
C#CCCCON=C1[C@H]2CCn3c(=O)n(-c4ccccc4)c(=O)n3[C@H]2[C@H](O)[C@@H]2O[C@H]12	0.438	-2.97	0.602	-0.312	-0.273	-0.0792	-0.0146	-0.17	-0.131	0.515	0.37	-0.377 (inactive)	-0.0601	-0.142	-0.181	-0.169	-0.0252	0.131	0.609	0.184
CC(C)CON=C1C[C@@H](O)[C@@H](O)[C@@H]2[C@@H]3C(=O)N(C[C@@H]4CCCO4)C(=O)[C@@H]3CC[C@@H]12	0.267	0.444	0.0128	-0.333	0.0901	-0.173	-0.123	-0.103	-0.419	0.678	0.268	0.223 (inactive)	-0.0967	-0.14	0.165	0.421	0.419	0.12	-0.39	-0.339
C[C@@H]1C=CCC(=O)OC[C@H]2O[C@@H](C=C[C@@H]2O)[C@H](C)C=CCC(=O)OC1	-1.9	-0.362	1.59	-1.35	-2.47	-0.359	-0.0626	-0.285	0.113	0.981	-0.861	4.07 (inactive)	0.0903	-0.0903	-0.5	-1.26	-0.307	-0.419	1.6	-1.65
COC(=O)[C@H]1O[C@@H](c2c(OC)c(OC)c(C)c(OC)c2OC)[C@H](C)[C@@H](O)[C@H]1C	1.08	0.155	0.685	-0.112	-0.421	-0.157	-0.0769	0.0947	0.407	0.101	0.354	0.0421 (inactive)	0.0414	-0.0349	0.0615	1.04	-0.203	1.28	0.31	0.86
Cc1ccc(S(=O)(=O)N[C@@H]2COC(=O)[C@@H](C)COC(=O)CC=C[C@H]2C)cc1	-0.534	0.264	0.449	-0.0682	-0.523	-0.0222	-0.157	-0.0489	0.216	0.293	-0.0824	-0.145 (inactive)	0.135	-0.162	-0.006	-0.0704	-0.0424	-0.181	0.379	0.457
